Our source for the Potency and max response values is PubChem BioAssay (Tox21).

A short description of assay [1]: qHTS RealTime-Glo MT Cell Viability Assay in HepG2 cells - 40 hour (AID 1224870). Further: nearly all actives have a fitted effect of over 50% in size. Further: potency means the concentration at half of the fitted maximal effect. A digest of the protocol: (§1)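 HepG2 cells (600/well) mixed with RealTime-Glo MT reagent, settled 5 h at 37 C/5% CO2 before compound addition. Nonlytic NanoLuc luminescence from viable-cell prosubstrate reduction read repeatedly during 40 h treatment at 37 C.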
The nature of assay [2]: A CellTox Green Cytotoxicity Assay to monitor cytotoxicity in HEK293 cells - 40 hour (AID 1224871). Further: nearly all actives have a fitted effect of over 45% in size. Further: potency means the concentration at half of the fitted maximal effect. A digest of the protocol: (§2)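 Dead-cell fluorescence measured kinetically: asymmetric cyanine dye, HEK293, 600 cells/well, 5 h settle, 23 nL cpd/DMSO, 37 C, reads 0–40 h every 8 h.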
The nature of assay [3]: qHTS RealTime-Glo MT Cell Viability Assay in HEK293 cells - 16 hour (AID 1224872). Further: top concentration of the series differs between compounds; nearly all actives have a fitted effect of over 50% in size. A digest of the protocol:
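Luminescence generated by NanoLuc from substrate produced by living HEK293 cells served as the viability signal. Each value reflects the reading at its stated time point during continuous 40 h compound exposure at 37 C.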
For orientation: qHTS replaces the single test concentration by a dilution series.

Assay [4] can be described thus: qHTS RealTime-Glo MT Cell Viability Assay in HepG2 cells - 8 hour (AID 1224873). Further: nearly all actives have a fitted effect of over 55% in size. A digest of the protocol: as §1
Assay [5] in a line: qHTS RealTime-Glo MT Cell Viability Assay in HEK293 cells - 40 hour (AID 1224874). Further: nearly all actives have a fitted effect of over 50% in size. Further: potency means the concentration at half of the fitted maximal effect. Conditions: RealTime-Glo luminescence; max response: stronger effect = lower value. A digest of the protocol:
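600 HEK293 cells per well, dispensed already mixed with RealTime-Glo MT reagents. Compound dosing came 5 h later. The same wells were read for luminescence at 0, 8, 16, 24, 32 and 40 h of exposure at 37 C.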

The nature of assay [6]: A CellTox Green Cytotoxicity Assay to monitor cytotoxicity in HepG2 cells - 16 hour (AID 1224876). Further: nearly all actives have a fitted effect of over 45% in size. A digest of the protocol:
(§3)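 First, HepG2 cells (600/well) mixed with reagent were plated; second, after 5 h at 37 C they received compounds via pintool; third, fluorescence was measured at 0 h through 40 h at 8 h intervals.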

The nature of assay [7]: qHTS RealTime-Glo MT Cell Viability Assay in HepG2 cells - 32 hour (AID 1224877). Further: nearly all actives have a fitted effect of over 55% in size. Further: potency means the concentration at half of the fitted maximal effect. A digest of the protocol: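 Tox21 10K library screened in qHTS format on HepG2 cells carrying RealTime-Glo reagents. Compounds were added after a 5 h preincubation, and the luminescent signal from continuous culture was measured repeatedly during 40 h treatment.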
Assay [8] can be described thus: A CellTox Green Cytotoxicity Assay to monitor cytotoxicity in HepG2 cells - 40 hour (AID 1224879). Further: nearly all actives have a fitted effect of over 40% in size. Further: potency means the concentration at half of the fitted maximal effect. A digest of the protocol:
as §3

Assay [9] in a line: A CellTox Green Cytotoxicity Assay to monitor cytotoxicity in HepG2 cells - 24 hour (AID 1224878). Further: nearly all actives have a fitted effect of over 45% in size. Further: potency means the concentration at half of the fitted maximal effect. A digest of the protocol:
as §3

Assay [10] is described as follows: A CellTox Green Cytotoxicity Assay to monitor cytotoxicity in HEK293 cells - 24 hour (AID 1224875). Further: series mostly up to about 77 µM; nearly all actives have a fitted effect of over 45% in size. A digest of the protocol:
as §2

Several values for one entry are separate records, joined by “and”; a condition that tells them apart may be missing. Identical values can stand only once. Inconclusive results are not listed. Some compounds were tested as several samples or in several runs, with calls that do not always agree. Activity calls are given as the source filed them. The call rests on the fitted dose curve; in most records, active means well fitted curve in the direction sought with a large enough effect in the repeat runs; inconclusive means weak or mixed curves; inactive means no such curve, though single readings can be large; an effect the other way counts as inactive or inconclusive.
On the % scale 0 is the no-effect control and ±100 the full control effect.

For `Cc1oncc1C(=O)Nc1ccc(C(F)(F)F)cc1`, the Potency entry in assay [1], in assay [2], in assay [3], in [4], in assay [6] and in [7] was “inactive” each time. Further, the max response in assay [5] was 8.36% (inactive) and -3.36% (inactive). Besides, the Potency in [8] is 54.9 µM (active) and inactive.

In the case of `O=C1OCCN1/N=C/c1ccc([N+](=O)[O-])o1`, the Potency result in [1], in assay [2], in assay [3], in assay [6], in [9] and in assay [8] was “inactive” in each case. Further, in assay [5], the max response is 2.01% (inactive).

Consider `O=C(O)c1c(O)c(-c2ccccc2)nc2ccccc12`, for which the Potency entry in [1], in assay [2], in assay [3], in assay [4], in assay [9] and in assay [8] was “inactive” throughout. Also, the max response in [5] was 0.412% (inactive).

Take `Cc1cc(O)c(C(C)C)cc1Cl`: the Potency entry in assay [1], in assay [3], in [4] and in assay [7] was “inactive” in each case. Further, the results for the Potency in assay [2], in assay [9] and in assay [8] were 38.9 µM (active), 27.5 µM (active) and 34.7 µM (active), respectively. The max response in assay [5] was -23.1% (inactive) and 3.73% (inactive).

As for `CCC(C)(C)C1CCC(O)CC1` (stereo unspecified), the Potency entry in assay [1], in assay [2], in [3], in assay [4] and in assay [7] was “inactive” throughout. The max response in [5] is 3.32% (inactive).

On to `C[N+](C)(C)CCOC(N)=O`, for which the Potency entry in [1], in [2], in [3], in assay [4], in [7] and in assay [9] was “inactive” each time. In [8], the Potency entry was “inactive”. In addition, the max response in assay [5] was 0.438% (inactive).

For the molecule `CCCCC(CC)CNCC(CC)CCCC` (stereo unspecified), the Potency result in [1], in assay [2], in assay [3], in assay [4], in [6] and in assay [7] was “inactive” in each case. For the same molecule, the Potency result in [9] and in [8] was “inactive” in each case. The max response in [5] is 8.85% (inactive).

In the case of `COc1cc2c(cc1OC)-c1cc(=Nc3c(C)cc(C)cc3C)n(C)c(=O)n1CC2`, the Potency entry in assay [1], in assay [2], in assay [3], in [4], in [10] and in assay [6] was “inactive” in each case. For the same molecule, in assay [7], the Potency entry is “inactive”. For the same molecule, the Potency in [8] is 21.3 µM (active).

Regarding `Cc1cc(S(=O)(=O)O)ccc1N=Nc1c(O)ccc2ccccc12`, the Potency result in assay [1], in [2], in [3], in [10], in [6] and in [7] was “inactive” throughout. The Potency entry in [9] and in [8] was “inactive” each time. In addition, in assay [5], the max response is -12.7% (inactive).

As to `O=C(CCCCCCCCC#CI)Oc1ccccc1`, the Potency in assay [1] was 2.39 µM (active); in assay [5], 5.35 µM (active); in assay [7], 4.77 µM (active). The Potency result in [2], in assay [3], in assay [10], in [6], in assay [9] and in [8] was “inactive” in each case.

As to `CNC(=S)NC`, the Potency result in assay [1], in assay [2], in assay [3], in assay [4], in assay [10] and in [6] was “inactive” each time. Also, the Potency result in [7] and in [9] was “inactive” in each case. For the same molecule, the Potency in assay [8] was 54.9 µM (active).

As to `C=CC(C)(O)CCCC(C)CCCC(C)CCCC(C)C` (stereo unspecified), the Potency entry in assay [1], in assay [2], in [3], in assay [4], in assay [6] and in [7] was “inactive” each time. Also, in [8], the Potency result is “inactive”. The max response in [5] is 6.13% (inactive).

Consider `C[C@@H]1C[C@H]2[C@@H]3CCC4=CC(=O)C=C[C@]4(C)[C@@]3(F)[C@@H](O)C[C@]2(C)[C@@]1(O)C(=O)CO`, for which the Potency result in assay [1], in assay [2], in assay [3], in assay [4], in assay [10] and in [6] was “inactive” each time. For the same molecule, the Potency result in assay [7], in assay [9] and in assay [8] was “inactive” throughout.

Consider `OCCSc1ccccc1`, for which the Potency result in assay [1], in assay [2], in assay [3], in [4], in assay [7] and in assay [9] was “inactive” each time. Besides, the Potency entry in assay [8] was “inactive”. Moreover, the max response in assay [5] is -28.1% (inactive).

Consider `CC(=O)[C@H]1CC[C@H]2[C@@H]3C=CC4=CC(=O)CC[C@@]4(C)[C@@H]3CC[C@]12C`, for which the Potency result in assay [1], in [2], in assay [3], in assay [4], in assay [10] and in [6] was “inactive” throughout. In addition, the Potency entry in [7] and in [8] was “inactive” each time.

In the case of `COCCOC(=O)C1=C(C)NC(C)=C(C(=O)OC/C=C/c2ccccc2)C1c1cccc([N+](=O)[O-])c1` (stereo unspecified), the Potency result in assay [1], in assay [2], in assay [3], in assay [6], in assay [9] and in [8] was “inactive” in each case.

Consider `C[Si]1(C)O[Si](C)(C)O[Si](C)(C)O1`, for which the Potency result in assay [1], in assay [2], in assay [4], in [10], in [6] and in assay [7] was “inactive” throughout. Further, the Potency result in assay [9] and in assay [8] was “inactive” each time. The max response in [5] was 0.932% (inactive).
